# From ChEMBL document CHEMBL4513216, “Probing the Open Global Health Chemical Diversity Library for Multistage-Active Starting Points for Next-Generation Antimalarials” (ACS Infect Dis, 2020)
# In all, about 69,000 compounds went through this assay and about 8,600 (12%) showed an effect of 50% or more. Many of the other results were omitted from the sample, so strong results are more common in it than they were.
# Test system: Plasmodium berghei
# Test: Screen against P. berghei liver stage (PbLuc), transformed with Luciferase, at 10uM
# Assay type: functional, HepG2
# Conditions: tested at 10 uM
row,SMILES,INHIBITION [%]
1,Cc1nsc(N2CCCN(C(=O)CCc3ccsc3)CC2)n1,15.7
2,CC(C)OC(=O)N1CCCC(c2nccn2Cc2ccncc2)C1 (stereo not drawn),50.3
3,CCNc1cc2c(nn1)CCN(C(=O)c1cccc3c1OCCO3)C2,3.81
4,CC(C)OCCN1CCC(Nc2ncc(Br)cn2)CC1,28.7
5,Cc1ccsc1-c1nnc(C2CCN(Cc3ccc(F)cc3)CC2)o1,68.2
6,Cc1nc(CN(Cc2cccs2)C2CCS(=O)(=O)C2)oc1C (stereo not drawn),19.5
7,COCCNC(=O)NC1(c2ccccc2F)CC1,20
8,COc1cccc(S(=O)(=O)N2C[C@@H](O)[C@H](N(C)C)C2)c1,9.98
9,COC(=O)C(CNC(=O)Nc1nncs1)Cc1ccc(O)cc1 (stereo not drawn),51
10,CC(=O)NCCCC(=O)NC(C)c1nnc2n1CCC2 (stereo not drawn),1.75
11,O=C(c1ccccn1)N1C[C@H]2CC[C@@H](C1)N(C(=O)CCN1CCCC1)C2,50.3
12,c1cnc(N2CCC3(CCCN(CC4CC4)C3)CC2)nc1,61.1
13,CCC[C@H]1CN(C(=O)CCn2ccccc2=O)C[C@@H]1NS(C)(=O)=O,-7.98
14,CN1CCN(c2cc(Sc3cccs3)nc(N)n2)CC1CCO (stereo not drawn),50.2
15,CCC(CO)N(Cc1ccsc1)Cc1cccc(O)c1 (stereo not drawn),-60.8
16,CC(C)NC1CCc2c(ccc(=O)n2CCN(C)C)C1 (stereo not drawn),-33
17,Cc1ccc(N2CCO[C@H]3CN(Cc4ccoc4)C[C@H]32)nn1,41.6
18,CC(NC(=O)C1CCN(C(=O)C2CC2)CC1)c1nncn1C(C)C (stereo not drawn),44
19,O=C(c1ccc(NCc2cccc(F)c2)cc1)N1CCCC1,-16.1
20,CC(C)COC[C@@H]1CC[C@H]2[C@H](CCN2C(=O)c2ccncc2F)O1,13.5
21,COc1cccc2c(=O)n(C3CCCNC3)cnc12 (stereo not drawn),61
22,CCC(=O)NC1CCCN(Cc2ccc(NC(C)=O)cc2)C1 (stereo not drawn),27.6

row,SMILES,INHIBITION [%]
1,O=S(=O)(c1ccccc1)N1CCC2(CCCN2Cc2cccc(F)c2)C1 (stereo not drawn),78.8
2,Cc1cc(=O)n2nc(-c3cccs3)nc2n1CC(=O)NC(C)C,67.3
3,Cc1cc(N2CCN(C(=O)[C@@H]3C[C@H]4C=C[C@@H]3C4)CC2)nc2ccccc12,-13.2
4,CNC(=O)c1ccc2c(OC)n(C)nc2c1,20.7
5,Cc1nc(NC(=O)CNC(=O)c2c(F)cccc2Cl)n[nH]1,-8.69
6,CCc1cc(C)nc(N2CCN(C(C)c3nc(C)no3)CC2)n1 (stereo not drawn),53.4
7,CCc1ccc(CN2C[C@@H](c3nc(C)no3)C[C@H]3OCC[C@H]32)o1,-2.72
8,NCc1ccc(Oc2cccc(Cl)c2Cl)cc1,13.2
9,CC(C)C(=O)NC1CCN(Cc2cccc3c2OCCO3)CC1,6.81
10,CCc1nc2c(c(NC3CC3)n1)CCN(C(=O)N1CCN(C)CC1)CC2,7.65
11,O=C(c1cccnc1)N1CCOCC2(CCN(c3ncccn3)C2)C1 (stereo not drawn),-62.6
12,CC(Cn1cc(Cl)cn1)C(=O)Nc1ccc(CN2CCCCCC2)cc1 (stereo not drawn),10.9
13,Cc1cc(N2CCC(O)CC2)nc(C)n1,41
14,CC(C)N(CC(N)=O)Cc1csc(-c2ncccn2)n1,-16.8
15,Cc1cccc(CN2C(=O)CC[C@@H]3[C@H]2CCN3Cc2ccc(C)s2)n1,33.5
16,CC(C)Nc1nc2c(c(NC3CC3)n1)CN(C(=O)Cc1ccsc1)CC2,83.7
17,Cc1nn(C)cc1CN(C)C(=O)c1ccncc1,69.9
18,O=c1[nH]c2c(c(=O)n1C1CCCCC1)CCC2Nc1ccccn1 (stereo not drawn),24.2
19,Cc1ccc(F)cc1S(=O)(=O)NCc1cccc(C(=O)N2CCCC2)c1,-77.1
20,CCOc1ncccc1NC(=O)NC1CCCN(S(C)(=O)=O)C1 (stereo not drawn),-2.19
21,Cc1ccc2c(c1)N(C(=O)C1CCCOC1)CCC2 (stereo not drawn),-27
22,CN(Cc1ccncc1)C1CC2(CCN(c3ncccn3)CC2)C1,58.7

row,SMILES,INHIBITION [%]
1,Cc1ccsc1CN(Cc1nc2c(cnn2C)c(=O)[nH]1)C(C)C,31.533
2,CC(C)[C@@H]1CN(C(=O)NCc2ccco2)C[C@H]1N(C)C,31.4
3,CCn1cnnc1CNC(=O)c1cc(Cl)ccc1F,56.4
4,Cn1nc(C2CCCN2)c2c(C(=O)NC3CC3)cc(C3CC3)nc21 (stereo not drawn),40
5,COc1cccc(CNC(=O)c2cccnc2N)c1,0.207
6,O=C1NCCN1C1CCN(Cc2nc(-c3ccc(F)cc3)no2)CC1,93.6
7,CN(C)C(=O)CN1CCCC12CCCN(c1ncc(F)cn1)C2 (stereo not drawn),8.31
8,CCNS(=O)(=O)c1cccc(CSC)c1,19.4
9,Cc1ccc(C(=O)NCCSCc2cccs2)cn1,8.75
10,O=C(NCCCOCc1ccco1)c1cccnc1N1CCOCC1,18.2
11,CCOc1ncccc1NC(=O)c1cc(C)sc1C,-8.66
12,CCn1nc(C)c(C(C)Nc2cc(C3CCNCC3)nc(C)n2)c1C (stereo not drawn),-46.8
13,CN(C)C(=O)c1cccc(CN2CCOC(Cn3cccn3)C2)c1 (stereo not drawn),-2.33
14,CCOC(=O)[C@]12CCCN(Cc3cccs3)C[C@H]1CN(CCOC)C2,33.5
15,Cc1cc2c(=O)n3c(nc2s1)CCN(Cc1ccncc1)CC3,58.6
16,CN(CC(O)COc1ccc(C(F)(F)F)cc1)C(=O)Nc1nncs1 (stereo not drawn),-0.87
17,Cc1ncc2c(n1)CCN(C(C(N)=O)c1ccccc1)C2 (stereo not drawn),-4.4
18,Cc1cc(C)c(CNC(=O)C2COc3ccccc3C2)c(=O)[nH]1 (stereo not drawn),32.9
19,CCCC(C#N)NC(=O)c1cc(Br)c2c(c1)OCCO2 (stereo not drawn),60.5
20,CC(C)CNC(=O)c1nc(COc2ccc3c(c2)OCO3)no1,57.7
21,COc1cccc(OCCc2cncc(C(N)=O)c2)c1,15.9
22,Fc1cccc(Cc2cncc(C3CCCN3C3CCOCC3)n2)c1 (stereo not drawn),41.1

row,SMILES,INHIBITION [%]
1,Cn1cc(C2COC3(CCN(C(=O)c4cccc(O)c4)CC3)C2)cn1 (stereo not drawn),32.2
2,COc1cccc(CC(=O)N2CCC(O)(C(F)(F)F)C2)c1 (stereo not drawn),49.1
3,CC(=O)N1CCCC(c2ccc(Br)cn2)C1 (stereo not drawn),29.2
4,O=C(CSCCN1CCOCC1)N1CCCCCC1,44.1
5,Cc1cn2cc(-c3nc4c([nH]3)CCCNC4=O)nc2s1,-54.3
6,CC(C)c1nc(C2CCCN2C(=O)c2cc(Cl)c[nH]2)no1 (stereo not drawn),6.09
7,COc1cccc(CCC2CCCN(C(=O)C3=NN(C)C(=O)CC3)C2)c1 (stereo not drawn),3.47
8,Cc1cc(C)n(C2CCCN(C(=O)c3cn4cccnc4n3)C2)n1 (stereo not drawn),31.9
9,CCOc1c(CNC2CSCCSC2)cccc1OC,24.9
10,O=C(CCc1ccco1)N1CCc2[nH]nc(COc3ccccc3)c2C1,32.7
11,N#Cc1ccccc1N1CCCN(CC(=O)Nc2ccccc2Cl)CC1,63.7
12,CC(C)N(C)C(=O)CN1C(=O)OC[C@@H]1c1ccccc1,58.2
13,O=C(c1cccc2cccnc12)N1CCCC(n2ccnc2)C1 (stereo not drawn),17.02
14,Cc1cc(S(=O)(=O)N2CCCc3ccccc32)sc1C(=O)O,37.1
15,CC(Oc1ccccc1)C(=O)N1CCCN(Cc2cscn2)CC1 (stereo not drawn),27.25
16,Cc1nnsc1CNC(=O)c1ccc2c(c1)nc(N1CCOCC1)n2C,-24.6
17,c1csc(N2CCN(Cc3cc4n(n3)CCNC4)CC2)n1,-90.8
18,CCc1nnc(Nc2cccc(C3CCN(C(C)=O)CC3)n2)s1,-28.6
19,CCS(=O)(=O)N1CCCC2(COCCN(c3ccccn3)C2)C1 (stereo not drawn),56.1
20,CCN(C(=O)c1cccc2c1OCO2)c1ccc(Br)cn1,2.65
21,CS(=O)(=O)NCCNC(=O)C1(c2ccc(F)cc2)CC1,27.6
22,COCC(=O)N(C)Cc1cccc(Cl)c1,15

row,SMILES,INHIBITION [%]
1,CCn1cc(CNc2ccc3nccnc3c2)cn1,18.8
2,Cc1cnn(C2CN(Cc3ccc4c(c3)OCCO4)C2)c1,57.5
3,CC(C)(C)C(=O)N1CCC(c2cnc(-c3cn[nH]c3)cn2)CC1,3.62
4,N#Cc1csc(CNCCOc2ncccc2Cl)c1,-23.2
5,Cn1cc(CN2CC[C@H]3O[C@@H](C(=O)NC4CC4)CC[C@H]32)cn1,62.4
6,CSCCCN1CCCC1c1noc(C(C)C)n1 (stereo not drawn),1.18
7,OC1CN(c2nc3c(C(F)(F)F)cccc3s2)C1,-40
8,CN1C(=O)CCCC12CCCN(C(=O)c1cccc(C(F)(F)F)c1)C2 (stereo not drawn),40.8
9,COc1cc(F)ccc1NC(=O)NC(C)C(=O)NC(C)(C)C (stereo not drawn),50.1
10,COc1ccc(CN2CCN(C3CCc4ccccc4C3)CC2)cc1O (stereo not drawn),46.7
11,COCCOc1cccc(CNCC2CN(C)CCO2)c1 (stereo not drawn),7.12
12,COc1cccc2c1OCC(CNc1cc(N)nc(SC)n1)C2 (stereo not drawn),1.94
13,CN(C)c1ncccc1CNC(=O)N1CCCC1CN1CCCCC1 (stereo not drawn),11.6
14,CC(C)CN1CCN(C)C2(CCN(c3nccs3)CC2)C1=O,45.2
15,COc1cccc(Cn2cccc(C#N)c2=O)c1,41.4
16,CCc1nnc2n1CCN(CC(O)CN1CCC(C)CC1)C2 (stereo not drawn),30.3
17,Cc1cc(NC(=O)NCCCSc2nncn2C)no1,15
18,CN(C)c1ncccc1CNC(=O)NCc1cccs1,41.2
19,O=C(CC1CCCC1)NCCS(=O)(=O)N1CCN(c2ccccc2)CC1,-16.4
20,COc1ccc(C(=O)N(C)Cc2nnc3ccccn23)cc1,-35.7
